Test results: PubChem BioAssay AID1845227 (National Center for Advancing Translational Sciences (NCATS), 2023)
Results filed as inconclusive are left out. The source made the active and inactive calls. Calls come from the whole dose curve; as a rule, active = well fitted inhibition curve with a large enough effect; inconclusive = small, poorly fitted or top-dose-only effect; inactive = no such curve, though single readings can be large or run the other way.

The molecules below were run against Luciferin 4-monooxygenase (Photinus pyralis) (UniProt P08659) (assay: Confirmatory firefly luciferase (FLuc) qHTS assay for identification of artifact compounds). Details: purified FLuc enzyme, luminescence, 5 min; series mostly up to 38.9 µM.
Procedure, shortened: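 Purified Photinus pyralis luciferase (10 nM) with D-luciferin and ATP each 10 uM, pH 7.6 Tris-acetate; compounds preincubated 15 min with substrate, 5 min after enzyme; luminescence normalized to no-enzyme and DMSO, 4-parameter Hill fit.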

Potency, inactive:
COc1ccc(-c2noc(N3CCC(C(=O)N4CCN(c5cccc(C)c5C)CC4)CC3)n2)cc1
C[C@H](CCC(=O)NCCS(=O)(=O)O)C1CC[C@H]2C3CC[C@@H]4C[C@H](O)CC[C@]4(C)C3C[C@H](O)[C@]12C (some centres undefined)
CN[C@@H]1[C@@H](O[C@H]2O[C@H](CO)[C@@H](N)[C@H](O)[C@H]2O)O[C@H]2C[C@@H](N)[C@@H](O[C@H]3[C@H](O)[C@@H](O)[C@H](N)C[C@@H]3N)O[C@@H]2[C@@H]1O
COc1ccc(OC)c(NC(=O)CC(=O)Nc2ccc3nc4n(c(=O)c3c2)CCCCC4)c1
Cc1ccc(C2C=C(c3ccccc3)Nc3nc(NS(=O)(=O)c4ccccc4)nn32)cc1 (centres undefined)
CC(CCc1ccccc1)NC(=O)Cn1c(=O)nc(-c2ccccc2F)c2cc(Cl)ccc21 (centres undefined)
COc1cccc(-c2nnc(Nc3nc4ccc(OC)cc4s3)o2)c1
COc1ccc(N2CC(NC(=O)COc3ccccc3)CC2=O)cc1OC (centres undefined)
COc1ccc(-c2nnc3n2N=C(c2cc(OC)ccc2OC)CS3)c(OC)c1
O=C(C1CCC(CNS(=O)(=O)c2cccc3cccnc23)CC1)N1CCCCC1 (centres undefined)
CCOC(=O)c1c(S(=O)(=O)NCC(=O)N2CCN(c3cc(C)ccc3C)CC2)c(C)n(C)c1C
CCc1ccc(S(=O)(=O)c2nnn3c2nc(N2CCOCC2)c2sccc23)cc1
O=C1CCc2cc([S+](=O)([O-])NC3CCOCC3)ccc2N1
O=C(Nc1cc(-c2ccc(Cl)cc2)no1)c1ccc(F)cc1
